# ELG1 genotoxic: genotoxicity induction in ELG1-luciferase HEK293T cells. Potency, µM (titrated, usually from 46 µM), for inactives: at the top dose activity change, positive = activation, most hits filed as activators. 330,000 tested, 1.3% active. HEK293T ELG1-luciferase reporter, luminescence, 16 h; further: % of control where 0% means no effect; nearly all actives have a fitted effect of over 60% in size
#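 Cells (2,000/well) expressing the ELG1-luciferase fusion are dosed by pin tool and kept 16 hr at 37 °C, 5% CO2. Signal comes from ONE-Glo luciferase reagent after 30 min at room temperature.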
# NPC1 prom act: NPC1 promoter activation; 320,000 tested, 2.4% active; Potency, µM (titrated, usually from 9.22 µM), for inactives: top-dose activation, usual class: activators; AID 485313; Huh7 NPC1 promoter luciferase reporter, 24 h; further: % of control where 0% means no effect; nearly all actives have a fitted effect of over 60% in size
#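 In 1536-well qHTS, Huh7 cells harboring an NPC1 promoter–luciferase construct received compound for 24 h; activation was quantified by luminescence following luciferase reagent addition.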
# SMN2 splice enh: enhancers of SMN2 splice variant expression. HEK293 SMN2-luciferase splicing reporter, luminescence, 30-36 h. Potency, µM (doses to about 46.1 µM), for the others: at the highest dose activity change, positive = activation, most hits filed as activators. 210,000 tested, 2.8% active; further: % of control where 0% means no effect; nearly all actives have a fitted effect of over 55% in size
#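 qHTS luciferase splicing reporter: luminescence rises when SMN2 exon 7 is included in transfected HEK293 cells. Compound exposure lasted 30-36 h at 37C, with 4.5 mM final sodium butyrate as control, followed by a ONE-Glo read.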
# ELG1 DNA repair: inhibitors of ELG1-dependent DNA repair in HEK293T cells. HEK293T ELG1-luciferase reporter, luminescence, 16 h; DNA damage induced by 5-fluorouridine. Potency, µM (series often up to 46.1 µM), without a hit: at the highest dose activity change, negative = inhibition, hits mostly inhibitors. 330,000 tested, 2.3% active. AID 504467; further: on the % scale 0 is the no-effect control and ±100 the full control effect; nearly all actives have a fitted effect of over 55% in size
#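 5-Fluorouridine DNA damage + compound/DMSO, 2,000 cells/well, 16 h, 37 °C/5% CO2. ONE-Glo, 30 min RT, luminescence. Readout = decrease in reporter signal.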
# Rab9 promoter act: Rab9 promoter activation; 320,000 tested, 2.8% active; Potency, µM (titrated, usually from 9.22 µM), for inactives: at the top dose activation, negative = inhibition, most hits filed as activators; AID 485297; Huh7 Rab9 promoter-luciferase reporter, luminescence, 24 h; further: % of control where 0% means no effect; nearly all actives have a fitted effect of over 60% in size
#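 Luminescence read-out: Huh7 cells stably expressing Rab9-luciferase, treated 24 h with compound at 37 °C, then lysed with luciferase reagent for 10 min at ambient before reading.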
# FLuc modulator: counter-screen for miR-21 project: firefly luciferase inhibitors or activators; P08659; purified FLuc, Km substrates, luminescence inhibition; Potency, µM (highest dose often 57.5 µM), inactives show at the highest dose activity change, negative = inhibition, usual class: inhibitors; 360,000 tested, 6.9% active; AID 588342;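 further: plate controls were vehicle for no effect and reference inhibitor for full effect; nearly all actives have a fitted effect of over 55% in size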
# Target sequence (P08659 whole entry, looked up): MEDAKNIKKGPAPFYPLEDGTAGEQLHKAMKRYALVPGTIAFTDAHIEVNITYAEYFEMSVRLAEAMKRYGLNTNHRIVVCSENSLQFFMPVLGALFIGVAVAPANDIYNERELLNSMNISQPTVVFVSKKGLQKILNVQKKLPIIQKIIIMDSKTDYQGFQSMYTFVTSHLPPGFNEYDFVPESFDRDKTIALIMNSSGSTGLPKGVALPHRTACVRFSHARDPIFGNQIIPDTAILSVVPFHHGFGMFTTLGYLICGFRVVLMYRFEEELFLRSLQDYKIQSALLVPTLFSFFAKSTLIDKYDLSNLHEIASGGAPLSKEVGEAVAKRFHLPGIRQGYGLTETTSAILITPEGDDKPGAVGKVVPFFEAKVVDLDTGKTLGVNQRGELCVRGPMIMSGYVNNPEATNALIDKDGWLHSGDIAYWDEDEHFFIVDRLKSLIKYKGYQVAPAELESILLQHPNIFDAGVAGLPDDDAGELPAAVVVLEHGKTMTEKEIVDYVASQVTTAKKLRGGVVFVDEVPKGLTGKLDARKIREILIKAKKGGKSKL
#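 Purified P. pyralis luciferase (10nM final) with 10uM D-luciferin and 10uM ATP (Km levels) in 50mM Tris acetate pH 7.5, 10mM Mg acetate, 0.01% Tween-20, 0.05% BSA; qHTS 6-point titration, ~60 µM downward; luminescence read.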
# Active calls of the source: *; ? = inconclusive; nt = no result shown; [ ] = remark or other dose. Only some compounds are listed: those with a hit (about 9.2% of all), similar ones and a draw of the others. The call rests on the fitted dose curve; in most records, active means well fitted curve in the direction sought with a large enough effect; inconclusive means small, poorly fitted or top-dose-only effect, or another doubt; inactive means no such curve, though single readings can be large; an effect the other way counts as inactive or inconclusive. Potency means the concentration at half of the fitted maximal effect.
SMILES,ELG1 genotoxic,NPC1 prom act,SMN2 splice enh,ELG1 DNA repair,Rab9 promoter act,FLuc modulator
Cc1sc2nc(SCC(=O)Nc3ccc(S(=O)(=O)NCCCC(=O)O)cc3)[nH]c(=O)c2c1C,0%,-6%,nt,-14%,-12%,17µM*
CCOC(=O)c1c(-c2ccco2)csc1NC(=O)COC(=O)c1cnccn1,-1%,3%,nt,3%,-1%,-12%
COc1ccc(C=Nc2cccnc2N)cc1,8%,8%,nt,?,12%,11µM*
CC1=C(c2ccc(C(C)C)cc2)S(=O)(=O)N=C1N1CCN(c2ccccc2F)CC1,nt,nt,nt,nt,nt,-2%
COc1cnc(-c2ccccn2)nc1Sc1ccccc1,-12%,-12%,-109%,?,3%,?
Nn1c(Nc2ccccc2)nc2ccccc21,?,2.8µM*,?,?,4µM*,11µM*
O=C(/C=C/Nc1ccccc1F)c1cccs1,?,?,2µM*,?,4µM*,0.24µM*
Fc1ccc(OCc2cc(-c3ccccc3)no2)cc1,21µM*,2.8µM*,nt,?,3.2µM*,5.4µM*
Cc1ccc(C(=O)Cn2nnc3ccccc32)cc1,?,1.4µM*,?,?,1.6µM*,5.4µM*
O[C@H](COc1ccccc1)CN1CCCCC1,nt,nt,-6%[9.22 µM],nt,nt,nt
COc1ccc2c(c1)CC/C(=C\c1ccc(OC)c(Cn3cccn3)c1)C2=O,-22%,-3%,-48%,?,8%,13µM*
Cn1c(C(=O)N2CCCC(Nc3ccc(F)cc3)C2)cc2ccccc21 (stereo not given),-1%,-1%,nt,-2%,1%,5%
COc1ccc(/C=C/C(=O)NCCc2nc3ccccc3[nH]2)cc1,-1%,1%,nt,?,10%,?
O=C(NCCC1=CCCCC1)c1ccc(CN2CCOCC2)cc1,?,2.8µM*,13µM*,?,1.4µM*,24µM*
Cc1cccc(N(CC(=O)NCCSc2nc3ccccc3s2)S(=O)(=O)c2ccccc2)c1,-1%,0%,-4%,16µM*,-3%,-1%
COc1ccc(CN(C)C(=O)c2cc(-c3ccc(OC)c(OC)c3)nc3ccccc23)c(OC)c1,7%,-3%,nt,2%,0%,1%
C/C(=N\Nc1ccc(Cl)cc1)c1c(O)cc(C)oc1=O,21%,23%,-20%,?,-2%,?
Cc1nn(-c2ccccc2)c2c1C(c1ccc([N+](=O)[O-])cc1)N1C(=N2)C(=O)Nc2ccccc21 (stereo not given),-8%,-2%,-31%,23µM*,0%,-2%
COc1cc(NC2c3ccccc3C(=O)N2c2ccc(C)cn2)cc(OC)c1OC (stereo not given),?,?,11µM*,?,?,?
COc1ccccc1CN1CC(C(=O)NCCCc2ccc(F)cc2)CCC1=O (stereo not given),-2%[9.26 µM],-1%,nt,10µM*,0%,-1%
COc1ccc(OCC(=O)Nc2nnc(S(=O)(=O)N3CCc4ccccc43)s2)cc1,nt,nt,nt,nt,nt,-1%
Cc1cc(C)cc(C(=O)N2CCN(c3ccccn3)CC2)c1,0%,-4%,nt,16%,-12%,-2%
COc1cc(NC(=O)C2CSC3(C)CCC(=O)N23)c(OC)cc1Cl (stereo not given),3%,-2%,nt,8%,-2%,-1%
COc1ccc2c(c1)c1c(c(=O)n(Cc3ccccc3)c(=O)n1CC(=O)Nc1ccccc1OC)n2C,nt,nt,nt,nt,nt,-4%
O=C1CCCC/C1=C/Nc1ccc(C(=O)O)cc1,10%,25%,-27%,?,?,12µM*
SMILES,ELG1 genotoxic,NPC1 prom act,SMN2 splice enh,ELG1 DNA repair,Rab9 promoter act,FLuc modulator
c1ccc(CCn2nnc3ccccc32)cc1,?,3.2µM*,nt,?,3.2µM*,11µM*
Cc1ccc(C)c(COC(=O)c2cccc(S(=O)(=O)N3CCCC3)c2)c1,-4%,-1%,nt,0%,0%,5%
Cn1c(SCC(=O)NC2(C#N)CCCCC2)nnc1-c1cccnc1,0%,-3%,nt,3%,0%,0%
C=CCn1cccc(C(=O)Nc2ccc(OC)c(Cl)c2)c1=O,9%,?,nt,?,?,19µM*
Cn1c(SCC(=O)NNC(=O)Cc2ccccc2)nc2ccccc2c1=O,-1%,-2%,3%,9%,-1%,-2%
CCn1c(SCC(=O)Nc2ccccc2N2CCCCC2)nc2c1c(=O)n(C)c(=O)n2C,-16%,-3%,-19%,18µM*,-9%,3%
O=C(COc1ccccc1)OCC(=O)c1ccc(S(=O)(=O)N2CCCCC2)cc1,-1%,1%[1.84 µM],nt,-1%,3%,2%
CCCn1c(=S)[nH]c2ccccc2c1=O,-2%,-9%,2%,0%,-10%,13µM*
COC(=O)CC1c2ccccc2C=C(C2CC2)N1C(=O)OC (stereo not given),nt,nt,-3%,nt,nt,nt
CC1CN(c2ccc(NC(=S)NNCCC#N)cc2)CC(C)O1 (stereo not given),-6%,-4%,nt,-14%,1%,-1%
CSc1ccc(/C=C/C(=O)NC(=O)c2ccccc2O)cc1,9.2µM*,?,25µM*,?,2.5µM*,0.6µM*
CCOc1ccc2cc(C(=O)NCc3ccccc3)c(=N)oc2c1,?,0%,nt,?,-6%,21µM*
COc1cccc(C(=O)NCCC2=CCCCC2)c1,?,0.56µM*,?,?,0.63µM*,3µM*
